Test results: PubChem BioAssay (NCI)
This is part of a sample that, as a whole, favours compounds with a hit. Of some 83,000 tested, about 20% had one in any assay.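 Growth was measured after 48 h exposure to one concentration of compound in 96-well plates. Values under 10 count as active.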 Calls of active or inactive are those of the source.

Assays:
Experiment in all cases: NCI-60 one-dose screen, 48 h (100 = growth as untreated, 0 = no growth, -100 = all killed)
Conditions in all cases: 10 µM unless noted
[1] = test system: SK-MEL-2 melanoma
[2] = test system: SN12C renal
[3] = test system: UO-31 renal
[4] = test system: TK-10 renal
[5] = test system: ACHN renal
[6] = test system: CAKI-1 renal
[7] = test system: A498 renal
[8] = test system: CCRF-CEM leukemia
[9] = test system: SR leukemia
[10] = test system: RPMI-8226 leukemia
[11] = test system: OVCAR-8 ovarian
[12] = test system: OVCAR-5 ovarian
[13] = test system: OVCAR-4 ovarian
[14] = test system: SK-OV-3 ovarian
[15] = test system: IGROV1 ovarian
[16] = test system: OVCAR-3 ovarian
[17] = test system: HS 578T breast
[18] = test system: NCI/ADR-RES ovarian
[19] = test system: MOLT-4 leukemia

Row | Structure (SMILES) | growth [1] | growth [2] | growth [3] | growth [4] | growth [5] | growth [6] | growth [7] | growth [8] | growth [9] | growth [10] | growth [11] | growth [12] | growth [13] | growth [14] | growth [15] | growth [16] | growth [17] | growth [18] | growth [19]
1 | COC(=O)[C@]12CC[C@@H](C)[C@H](C)[C@@H]1C1=CC[C@@H]3[C@@]4(C)C(C=O)=C[C@@](C)(COC(=O)c5ccco5)[C@@H]4C(=O)C[C@@]3(C)[C@]1(C)CC2 | -31.8% (active) | 42% (inactive) | 29.7% (inactive) | 29.7% (inactive) | 13.4% (inactive) | 38.8% (inactive) | 65.5% (inactive) | 5.47% (active) | 32.5% (inactive) | 14.6% (inactive) | 24.8% (inactive) | 59.4% (inactive) | 29.8% (inactive) | 33.7% (inactive) | 51.8% (inactive) | 40.4% (inactive) | 65.3% (inactive) | 28.4% (inactive) | –
2 | N[C@@H](CCCCNCC(=O)O)C(=O)O | 115% (inactive) | 101% (inactive) | 91% (inactive) | 98.1% (inactive) | 96.8% (inactive) | 96.9% (inactive) | 85.4% (inactive) | – | 99.3% (inactive) | 116% (inactive) | – | 102% (inactive) | 101% (inactive) | 103% (inactive) | 108% (inactive) | 114% (inactive) | 98.2% (inactive) | 101% (inactive) | –
3 | COc1cc(/C=C/C(=O)c2ccc(Nc3nc(Nc4ccc(F)cc4)nc(Nc4ccc(Cl)cc4)n3)cc2)cc(OC)c1OC | 62.6% (inactive) | 70.1% (inactive) | 42.4% (inactive) | 73.9% (inactive) | 78.1% (inactive) | 124% (inactive) | 79.8% (inactive) | – | -5.99% (active) | -47.5% (active) | 31.7% (inactive) | 81.3% (inactive) | 31.8% (inactive) | 105% (inactive) | 54.8% (inactive) | 190% (inactive) | 59.1% (inactive) | 38.9% (inactive) | 0.996% (active)
4 | COc1ccc(NC(=O)CSc2nc(C)c(C(C)=O)n2-c2ccc([N+](=O)[O-])cc2)cc1 | 89.3% (inactive) | 94.7% (inactive) | 83.6% (inactive) | 96.9% (inactive) | 95.6% (inactive) | 99.6% (inactive) | 58.1% (inactive) | 111% (inactive) | – | 102% (inactive) | 96.4% (inactive) | 89.8% (inactive) | 102% (inactive) | – | 95.8% (inactive) | 119% (inactive) | 94.9% (inactive) | 86% (inactive) | 92.2% (inactive)
5 | CCN(CC)CCN1CC(O)=C(c2nc(-c3ccc(Cl)cc3)cs2)C1=N | 100% (inactive) | 64.5% (inactive) | -24.7% (active) | 89.2% (inactive) | 42.5% (inactive) | 43.2% (inactive) | 56.5% (inactive) | – | -4.58% (active) | 13.6% (inactive) | 44.6% (inactive) | 66.4% (inactive) | 84.6% (inactive) | 101% (inactive) | 40.8% (inactive) | 80.5% (inactive) | 47.2% (inactive) | 69.4% (inactive) | 1.18% (active)
6 | O=C(Nc1ccccc1)Nc1cccc(Oc2nnc(Cl)c3ccccc23)c1 | 9.53% (active) | 53.7% (inactive) | – | 25.3% (inactive) | 33.9% (inactive) | 84.4% (inactive) | – | 47.6% (inactive) | 18% (inactive) | 35.1% (inactive) | 15.5% (inactive) | 86.3% (inactive) | 0.217% (active) | -0.5% (active) | 37.2% (inactive) | 25.4% (inactive) | 1.19% (active) | 16.9% (inactive) | –
7 | N/C(=N\c1nc2ccccc2s1)NC(=O)Nc1cccc(Cl)c1 | 28.9% (inactive) | 40.9% (inactive) | 46.8% (inactive) | 69.2% (inactive) | 44.7% (inactive) | 23.9% (inactive) | 10.7% (inactive) | – | 14.8% (inactive) | 41.6% (inactive) | 47.7% (inactive) | 67.5% (inactive) | 62.3% (inactive) | 41.9% (inactive) | 35.5% (inactive) | 15.8% (inactive) | 17.5% (inactive) | 11.8% (inactive) | 31.1% (inactive)
8 | NC(N)=NN=C(c1ccccc1)c1ccccc1 | 39.3% (inactive) | 51.3% (inactive) | 63.6% (inactive) | 46.1% (inactive) | 48.1% (inactive) | 50.4% (inactive) | 34% (inactive) | – | – | 25% (inactive) | 40% (inactive) | 79.3% (inactive) | 71% (inactive) | 5.22% (active) | 48.1% (inactive) | 21.3% (inactive) | – | 59.3% (inactive) | 31.8% (inactive)
9 | Nc1nc(N)c2c(n1)NC(c1ccccc1)C1CCc3ccccc3C1=N2 (centres undefined) | 86.6% (inactive) | 66% (inactive) | 55.9% (inactive) | 36% (inactive) | 39.3% (inactive) | 34.1% (inactive) | 42.5% (inactive) | – | 19.3% (inactive) | 24.5% (inactive) | 64.9% (inactive) | 112% (inactive) | 27.3% (inactive) | 57.9% (inactive) | 92.2% (inactive) | 38.4% (inactive) | 71.2% (inactive) | 23.9% (inactive) | –
10 | O=C(NCCCNc1cc(-c2cn(-c3ccccc3)nc2-c2cccc(O)c2)ccn1)c1ccc(F)cc1 | -8.95% (active) | 55% (inactive) | 27.1% (inactive) | 60.4% (inactive) | 51.7% (inactive) | 12.4% (inactive) | 29% (inactive) | 22.3% (inactive) | -26.4% (active) | -9.31% (active) | 36.1% (inactive) | 58% (inactive) | 39.8% (inactive) | 30.1% (inactive) | 45.8% (inactive) | 38.4% (inactive) | -16.7% (active) | 19% (inactive) | –
11 | COc1ccc(N=C(c2ccccc2)C2C(=O)c3ccccc3C2=O)cc1 | 40.8% (inactive) | 104% (inactive) | 40.5% (inactive) | 103% (inactive) | 72.1% (inactive) | 88.1% (inactive) | 61.2% (inactive) | 46.1% (inactive) | – | 37.2% (inactive) | 83.3% (inactive) | 104% (inactive) | 77.3% (inactive) | 108% (inactive) | – | 82.3% (inactive) | 86.9% (inactive) | 91.9% (inactive) | 49.2% (inactive)
12 | Cc1ccc(NCCN(C)C)c2c(=O)c3ccccc3sc12 | 71.9% (inactive) | 25.1% (inactive) | -30.5% (active) | 54.8% (inactive) | 3.03% (active) | -20% (active) | 37.6% (inactive) | 27% (inactive) | 17% (inactive) | -23.4% (active) | 16.3% (inactive) | 62% (inactive) | 42.4% (inactive) | – | -30.9% (active) | 33.8% (inactive) | 46.4% (inactive) | 38.6% (inactive) | –
13 | CCCc1cc2c(=O)c(C(=O)OC)c[nH]c2cc1N(CC)CC | 93.9% (inactive) | 94.7% (inactive) | 82.6% (inactive) | 101% (inactive) | 92.7% (inactive) | 94.9% (inactive) | 107% (inactive) | 88.2% (inactive) | – | 82.5% (inactive) | 102% (inactive) | 88.8% (inactive) | 101% (inactive) | 100% (inactive) | – | 95.3% (inactive) | 123% (inactive) | 99% (inactive) | 98.2% (inactive)
14 | COC(=O)[C@H](CSC)N(C)C(=O)[C@@H]1CSSC[C@@H](NC(=O)c2nc3ccccc3cc2O)C(=O)NCC(=O)N1C | 61.3% (inactive) | 66.5% (inactive) | 71.9% (inactive) | 88.4% (inactive) | 88% (inactive) | 104% (inactive) | 102% (inactive) | – | 28.6% (inactive) | 85.2% (inactive) | 90.2% (inactive) | 128% (inactive) | 103% (inactive) | 91.6% (inactive) | 95.8% (inactive) | 58.2% (inactive) | 90.9% (inactive) | 104% (inactive) | 23.8% (inactive)
15 | O=C(CC(SCc1ccccc1)c1ccccc1)c1ccccc1 (centres undefined) | 120% (inactive) | 98.8% (inactive) | 84.7% (inactive) | 87.3% (inactive) | 99.6% (inactive) | 95.8% (inactive) | 81.8% (inactive) | 95.9% (inactive) | 41% (inactive) | 38.5% (inactive) | 103% (inactive) | 98.4% (inactive) | 90% (inactive) | 99.7% (inactive) | 91.4% (inactive) | 86.5% (inactive) | 107% (inactive) | 93.5% (inactive) | –
